{
  "source": "the supplement of paper PMC11150407",
  "note": "Where a name gives a salt, the structure may show the parent alone. In all, about 2,100 compounds went through this assay and about 180 (8.6%) showed an effect of 50% or more. The sample holds strong results, similar compounds and a random draw of the others, so the mix is not that of the screen.",
  "data": [
    {"tested_on": "MOLM1 and UCSD/AML1 (averaged)", "assay": "cell viability relative to DMSO control (POC); higher = less growth inhibition", "settings": "1 µM; 72 h", "description": "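Primary viability screen in the 3q26 EVI1-high AML cell lines MOLM1 and UCSD/AML1 (1.5e3 cells/well, 384-well), compounds at 1 uM for 72 h. ATP CellTiter-Glo read-out given as percent of viable cells over DMSO control (POC), averaged over duplicates. DMSO was the negative control and 5 uM etoposide the positive control. This mapping covers the MicroSource Spectrum and Selleck anticancer libraries (drug names).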", "units": {"cell viability": "%"}, "values": [
      {"smiles": "COc1cc(OC)c(C(C)=O)c(O)c1C", "cell viability": 111},
      {"smiles": "CN[C@@H](C)C(=O)N[C@H]1CN(C(=O)CC(C)C)CC[C@H]2CC[C@@H](C(=O)NC(c3ccccc3)c3ccccc3)N2C1=O", "cell viability": 68.5},
      {"smiles": "CON", "cell viability": 109},
      {"smiles": "CC(=O)OC/C=C(\\C)CC/C=C(\\C)CC/C=C(\\C)CC/C=C(\\C)CC/C=C(\\C)CC/C=C(\\C)CC/C=C(\\C)CC/C=C(\\C)CCC=C(C)C", "cell viability": 106},
      {"smiles": "O=C1C=C2CC3(O)COc4c(ccc(O)c4O)C3=C2C=C1O", "note": "(stereo not drawn)", "cell viability": 97.6},
      {"smiles": "Cc1c2oc3c(C)ccc(C(=O)N[C@@H]4C(=O)N[C@H](C(C)C)C(=O)N5CCC[C@H]5C(=O)N(C)CC(=O)N(C)[C@@H](C(C)C)C(=O)O[C@@H]4C)c3nc-2c(C(=O)N[C@@H]2C(=O)N[C@H](C(C)C)C(=O)N3CCC[C@H]3C(=O)N(C)CC(=O)N(C)[C@@H](C(C)C)C(=O)O[C@@H]2C)c(N)c1=O", "cell viability": 1.96},
      {"smiles": "Cc1[nH]c(/C=C2\\C(=O)Nc3ccc(S(=O)(=O)N(C)c4cccc(Cl)c4)cc32)c(C)c1C(=O)N1CCN(C)CC1", "cell viability": 62.8},
      {"smiles": "CCN(CC)CCNC(=O)c1c(C)[nH]c(/C=C2\\C(=O)Nc3ccc(F)cc32)c1C", "note": "[Sunitinib Malate (Sutent)]", "cell viability": 32.9},
      {"smiles": "Cc1[nH]c(/C=C2\\C(=O)Nc3ccc(S(=O)(=O)Cc4c(Cl)cccc4Cl)cc32)c(C)c1C(=O)N1CCC[C@@H]1CN1CCCC1", "cell viability": 92.1},
      {"smiles": "CC(=O)Oc1cc(-c2coc3cc(OC(C)=O)c(OC(C)=O)c(OC(C)=O)c3c2=O)cc(OC(C)=O)c1OC(C)=O", "cell viability": 93.9},
      {"smiles": "CC(=O)O[C@@H]1CC2C(C)(C)[C@H](O)C=C[C@]2(C)C2CC[C@@]3(C)[C@H](c4ccoc4)OC(=O)C4OC43[C@@]21C", "note": "(stereo partly drawn)", "cell viability": 98.8},
      {"smiles": "O=c1c2ccccc2oc2ccccc12", "cell viability": 101},
      {"smiles": "CC(=O)Nc1nc(C)c(-c2ccc(Cl)c(S(=O)(=O)NCCO)c2)s1", "cell viability": 56.6},
      {"smiles": "Nc1ccccc1NC(=O)c1ccc(CNc2nccc(-c3cccnc3)n2)cc1", "note": "[Mocetinostat (MGCD0103)]", "cell viability": 4.85},
      {"smiles": "Nc1ccccc1NC(=O)c1ccc(CNC(=O)OCc2cccnc2)cc1", "note": "[Entinostat (MS-275, SNDX-275)]", "cell viability": 12.6},
      {"smiles": "O=C(NCO)c1cccnc1", "cell viability": 106},
      {"smiles": "O=C(CCNNC(=O)c1ccncc1)NCc1ccccc1", "cell viability": 90.2},
      {"smiles": "COc1c2ccoc2c(OC)c2oc(=O)ccc12", "cell viability": 115},
      {"smiles": "CC(NC(=O)c1ccccc1/N=C/c1c(O)ccc2ccccc12)c1ccccc1", "note": "(stereo not drawn) [Sirtinol]", "cell viability": 103},
      {"smiles": "CCc1cc(C(N)=S)ccn1", "cell viability": 97.8},
      {"smiles": "CCc1ccc2c(O)c3c(cc2c1C(=O)OC)C(=O)c1c(O)ccc(O)c1C3=O", "cell viability": 102},
      {"smiles": "NC(=O)c1ccc(I)c([N+](=O)[O-])c1", "note": "[Iniparib (BSI-201)]", "cell viability": 103},
      {"smiles": "C[C@H]1COC2=C1C(=O)C(=O)c1c2ccc2c1CCCC2(C)C", "cell viability": 97.7},
      {"smiles": "C=C1C(=O)O[C@@H]2C[C@@]3(C)CCC[C@H](C)C3=C[C@H]12", "cell viability": 74},
      {"smiles": "COc1cccc(O)c1O", "cell viability": 110},
      {"smiles": "C=CCn1c(=O)c2cnc(Nc3ccc(N4CCN(C)CC4)cc3)nc2n1-c1cccc(C(C)(C)O)n1", "cell viability": 19.2},
      {"smiles": "CO[C@@H](C(=O)N1Cc2[nH]nc(NC(=O)c3ccc(N4CCN(C)CC4)cc3)c2C1)c1ccccc1", "cell viability": 13.4},
      {"smiles": "CC(C(=O)O)[C@H]1CCC2C3CC=C4C[C@@H](O)CC[C@]4(C)C3CC[C@@]21C", "note": "(stereo partly drawn) [3beta-HYDROXY-23,24-BISNORCHOL-5-ENIC ACID]", "cell viability": 109},
      {"smiles": "CNCc1ccccc1", "cell viability": 104},
      {"smiles": "C=CC1=C(C)/C(=C/c2[nH]c(Cc3[nH]c(/C=C4\\NC(=O)C(C)=C4C=C)c(C)c3CCC(=O)O)c(CCC(=O)O)c2C)NC1=O", "cell viability": 91.9},
      {"smiles": "C=CC(C)(O)CCC=C(C)CCC=C(C)C", "note": "(mixture of isomers)", "cell viability": 93.6},
      {"smiles": "COc1cc(OC)c(/C=C/S(=O)(=O)Cc2ccc(OC)c(NCC(=O)O)c2)c(OC)c1", "cell viability": 41.4},
      {"smiles": "NCCC(O)(P(=O)(O)O)P(=O)(O)O", "note": "[Pamidronate Disodium]", "cell viability": 79.9},
      {"smiles": "COc1cc2c(cc1OC)Cc1cc(OC)c(OC)cc1Cc1cc(OC)c(OC)cc1C2", "cell viability": 113},
      {"smiles": "CC1=CC(=O)C(C(C)C)=CC1=O", "cell viability": 97.2},
      {"smiles": "CC[C@@]1(O)C(=O)OCc2c1cc1n(c2=O)Cc2cc3cc(O)ccc3nc2-1", "cell viability": 7.32},
      {"smiles": "CC[C@@]1(O)C(=O)OCc2c1cc1n(c2=O)Cc2cc3c(CN(C)C)c(O)ccc3nc2-1", "note": "[Topotecan HCl]", "cell viability": 2.12},
      {"smiles": "CCc1c2c(nc3ccc(OC(=O)N4CCC(N5CCCCC5)CC4)cc13)-c1cc3c(c(=O)n1C2)COC(=O)[C@]3(O)CC", "note": "[Irinotecan]", "cell viability": 13},
      {"smiles": "CCc1c2c(nc3ccc(OC(=O)N4CCC(N5CCCCC5)CC4)cc13)-c1cc3c(c(=O)n1C2)COC(=O)[C@]3(O)CC", "note": "[Irinotecan HCl Trihydrate (Campto)]", "cell viability": 15.9},
      {"smiles": "COc1cc(/C=C/CO)ccc1O", "cell viability": 87.7},
      {"smiles": "O=C(O)/C=C/C=C/c1ccc2c(c1)OCO2", "cell viability": 109},
      {"smiles": "CC(=O)O[C@@H]1C[C@@]2(C)C(CC[C@@H]2C(C)=O)C2CCC3=CC(=O)CC[C@]3(C)C21", "note": "(stereo partly drawn)", "cell viability": 91.1},
      {"smiles": "CC(N)C12CC3CC(CC(C3)C1)C2", "note": "(stereo not drawn)", "cell viability": 105},
      {"smiles": "COc1cc2c(cc1OC)C1(O)C(=O)c3ccc(O)c(C(=O)O)c3OC1CO2", "note": "(stereo not drawn)", "cell viability": 101},
      {"smiles": "COc1ccc2c(c1OC)OC[C@@H](c1ccc(OC)c(OC)c1OC)C2", "cell viability": 113},
      {"smiles": "COc1cc(C)c(C(=O)Oc2cc(C)c(C(=O)O)c(O)c2C)c(O)c1C=O", "cell viability": 91.2},
      {"smiles": "C[C@H](N)C(=O)NC(Cc1ccccc1)C(=O)O", "note": "(mixture of isomers)", "cell viability": 100},
      {"smiles": "CC1(C)CC2C1CC[C@]1(C)CCC3C(C(=O)O)CC(=O)O[C@@]32C1", "note": "(stereo partly drawn) [3-HYDROXY-4-(SUCCIN-2-YL)-CARYOLANE delta-LACTONE]", "cell viability": 103},
      {"smiles": "C[C@@H]1C(=O)O[C@H]2C[C@@]34[C@H]5C[C@@H](C(C)(C)C)[C@]36[C@@H](OC(=O)[C@@H]6O)O[C@@]4(C(=O)O5)[C@]21O", "cell viability": 94.4},
      {"smiles": "COc1ccc([C@@H](C)C(=O)c2ccc(O)cc2O)cc1", "cell viability": 112},
      {"smiles": "CC1(COc2ccc3c(c2)ncn3-c2ccc3cccc(N4CCC(N)CC4)c3n2)COC1", "cell viability": 29.2},
      {"smiles": "C[C@@]12CCc3occc3[C@H]1CC[C@@]13C[C@@H](CC[C@H]12)[C@@](O)(CO)C3", "cell viability": 89.6},
      {"smiles": "COc1c(-c2ccccc2)oc2c(ccc3occc32)c1=O", "cell viability": 97.3}
    ]}
  ]
}
